In article PMC9838217, “Structure of SALL4 zinc finger domain reveals link between AT-rich DNA binding and Okihiro syndrome”:
Positions count from the first letter of the chain named.

Legend:
Assay in all cases: HT-SELEX; high values mean tight binding
Conditions in all cases: protein: recombinant; vector His6-GST; dsDNA, one strand shown
SALL4 ZFC4 WT (HT-SELEX) = molecular target: T1, SALL4 ZFC4 WT (HT-SELEX) (Mus musculus, UniProt Q8BX22 870-940)
T1 sequence: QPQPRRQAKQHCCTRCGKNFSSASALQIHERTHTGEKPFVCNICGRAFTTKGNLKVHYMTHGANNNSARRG
Summary of the method: (§1)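 Binding signal is defined as the fold change of each canonical k-mer's read fraction versus the initial random library. Selections used 1 µg of purified recombinant mouse SALL4 zinc finger cluster 4 (residues 870–940) with library DNA (1.5 µg first cycle, 200 ng later) in 100 µl of 10 mM Tris–HCl pH 7.5, 50 mM NaCl, poly(dI-dC) and DTT, for 10 min at room temperature, followed by Ni2+ bead capture, washing and PCR. Up to 6 such cycles were run in triplicate before MiSeq sequencing and 6-mer scanning.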

[1] = molecular target: T2, SALL4 ZFC4 R900W (HT-SELEX) (Mus musculus, UniProt Q8BX22 870-940, R900W)
T2 sequence: T1 sequence with R31W
Summary of the method: as §1

[2] = molecular target: T3, SALL4 ZFC4 G921D (HT-SELEX) (Mus musculus, UniProt Q8BX22 870-940, G921D)
T3 sequence: T1 sequence with G52D
Summary of the method: as §1

Sequence	binding signal (SALL4 ZFC4 WT (HT-SELEX))	binding signal [1]	binding signal [2]
ATAGAC	1.2 ± 0.024 fold-change vs cycle 0	1.29 ± 0.0416 fold-change vs cycle 0	1.3 ± 0.09 fold-change vs cycle 0
ACAGAA	1.26 ± 0.036 fold-change vs cycle 0	1.37 ± 0.0837 fold-change vs cycle 0	1.3 ± 0.0881 fold-change vs cycle 0
AAATTC	1.76 ± 0.142 fold-change vs cycle 0	1.66 ± 0.0813 fold-change vs cycle 0	1.58 ± 0.109 fold-change vs cycle 0
CCATAG	0.841 ± 0.0326 fold-change vs cycle 0	0.91 ± 0.0505 fold-change vs cycle 0	0.94 ± 0.039 fold-change vs cycle 0
GATATC	1.46 ± 0.0542 fold-change vs cycle 0	1.45 ± 0.075 fold-change vs cycle 0	1.39 ± 0.0375 fold-change vs cycle 0
AGCTAG	0.723 ± 0.0356 fold-change vs cycle 0	0.815 ± 0.0265 fold-change vs cycle 0	0.874 ± 0.021 fold-change vs cycle 0
CCGATC	0.399 ± 0.0279 fold-change vs cycle 0	0.473 ± 0.0177 fold-change vs cycle 0	0.64 ± 0.0658 fold-change vs cycle 0
TGTGAA	1.23 ± 0.0362 fold-change vs cycle 0	1.38 ± 0.0419 fold-change vs cycle 0	1.29 ± 0.0621 fold-change vs cycle 0
CGGTAC	0.362 ± 0.0117 fold-change vs cycle 0	0.437 ± 0.0232 fold-change vs cycle 0	0.552 ± 0.049 fold-change vs cycle 0
ATTGAC	1.17 ± 0.0362 fold-change vs cycle 0	1.31 ± 0.032 fold-change vs cycle 0	1.3 ± 0.0284 fold-change vs cycle 0
CCAGAC	0.368 ± 0.0286 fold-change vs cycle 0	0.471 ± 0.0141 fold-change vs cycle 0	0.553 ± 0.0511 fold-change vs cycle 0
AACATT	1.95 ± 0.0486 fold-change vs cycle 0	1.96 ± 0.0488 fold-change vs cycle 0	1.79 ± 0.136 fold-change vs cycle 0
ACTCGA	0.761 ± 0.0231 fold-change vs cycle 0	0.839 ± 0.0214 fold-change vs cycle 0	0.905 ± 0.00699 fold-change vs cycle 0
ATATTG	2.19 ± 0.214 fold-change vs cycle 0	1.8 ± 0.105 fold-change vs cycle 0	1.69 ± 0.149 fold-change vs cycle 0
CCCGTA	0.415 ± 0.0258 fold-change vs cycle 0	0.477 ± 0.0181 fold-change vs cycle 0	0.557 ± 0.0362 fold-change vs cycle 0
ATACTG	1.31 ± 0.0361 fold-change vs cycle 0	1.4 ± 0.0644 fold-change vs cycle 0	1.36 ± 0.0801 fold-change vs cycle 0
ATGGCA	0.55 ± 0.0226 fold-change vs cycle 0	0.607 ± 0.0241 fold-change vs cycle 0	0.733 ± 0.0739 fold-change vs cycle 0
GATACA	1.33 ± 0.0706 fold-change vs cycle 0	1.39 ± 0.0615 fold-change vs cycle 0	1.37 ± 0.0715 fold-change vs cycle 0
ACCCCT	0.522 ± 0.0409 fold-change vs cycle 0	0.619 ± 0.0154 fold-change vs cycle 0	0.676 ± 0.0257 fold-change vs cycle 0
CATCCA	0.851 ± 0.0432 fold-change vs cycle 0	0.934 ± 0.0343 fold-change vs cycle 0	0.974 ± 0.0408 fold-change vs cycle 0
GCTTAC	0.774 ± 0.0137 fold-change vs cycle 0	0.852 ± 0.0208 fold-change vs cycle 0	0.908 ± 0.0208 fold-change vs cycle 0

Sequence	binding signal (SALL4 ZFC4 WT (HT-SELEX))	binding signal [1]	binding signal [2]
CTGATC	0.794 ± 0.0362 fold-change vs cycle 0	0.948 ± 0.0293 fold-change vs cycle 0	1.02 ± 0.0279 fold-change vs cycle 0
GTCAAC	0.711 ± 0.0163 fold-change vs cycle 0	0.867 ± 0.00955 fold-change vs cycle 0	0.934 ± 0.0287 fold-change vs cycle 0
ATTTGA	1.85 ± 0.0312 fold-change vs cycle 0	1.79 ± 0.0613 fold-change vs cycle 0	1.65 ± 0.0905 fold-change vs cycle 0
ATGTCA	1.23 ± 0.0617 fold-change vs cycle 0	1.34 ± 0.0399 fold-change vs cycle 0	1.32 ± 0.0617 fold-change vs cycle 0
ATTCGG	0.592 ± 0.0176 fold-change vs cycle 0	0.669 ± 0.0177 fold-change vs cycle 0	0.753 ± 0.0617 fold-change vs cycle 0
GTTGAA	1.18 ± 0.0583 fold-change vs cycle 0	1.34 ± 0.0591 fold-change vs cycle 0	1.3 ± 0.109 fold-change vs cycle 0
AATGAC	1.18 ± 0.09 fold-change vs cycle 0	1.36 ± 0.06 fold-change vs cycle 0	1.3 ± 0.105 fold-change vs cycle 0
ACCTTA	1.43 ± 0.0462 fold-change vs cycle 0	1.6 ± 0.0314 fold-change vs cycle 0	1.44 ± 0.0668 fold-change vs cycle 0
CGGGAA	0.362 ± 0.00736 fold-change vs cycle 0	0.417 ± 0.0262 fold-change vs cycle 0	0.499 ± 0.0534 fold-change vs cycle 0
CACTTC	0.777 ± 0.0329 fold-change vs cycle 0	0.925 ± 0.0515 fold-change vs cycle 0	0.946 ± 0.0498 fold-change vs cycle 0
CGATTA	1.16 ± 0.0473 fold-change vs cycle 0	1.17 ± 0.0726 fold-change vs cycle 0	1.18 ± 0.023 fold-change vs cycle 0
CAAAGG	0.765 ± 0.046 fold-change vs cycle 0	0.898 ± 0.0341 fold-change vs cycle 0	0.935 ± 0.0222 fold-change vs cycle 0
TCTCAA	1.28 ± 0.029 fold-change vs cycle 0	1.413 ± 0.011 fold-change vs cycle 0	1.34 ± 0.061 fold-change vs cycle 0
ACTTAT	2.49 ± 0.156 fold-change vs cycle 0	2.19 ± 0.135 fold-change vs cycle 0	1.9 ± 0.197 fold-change vs cycle 0
GTGTAA	1.24 ± 0.0525 fold-change vs cycle 0	1.37 ± 0.0544 fold-change vs cycle 0	1.28 ± 0.0793 fold-change vs cycle 0
ATCGGG	0.397 ± 0.0233 fold-change vs cycle 0	0.457 ± 0.0142 fold-change vs cycle 0	0.568 ± 0.0671 fold-change vs cycle 0
AAAGGA	1.36 ± 0.0473 fold-change vs cycle 0	1.57 ± 0.109 fold-change vs cycle 0	1.44 ± 0.105 fold-change vs cycle 0
CTCTGC	0.35 ± 0.0408 fold-change vs cycle 0	0.396 ± 0.021 fold-change vs cycle 0	0.522 ± 0.0742 fold-change vs cycle 0
CAACCA	0.686 ± 0.0177 fold-change vs cycle 0	0.804 ± 0.0166 fold-change vs cycle 0	0.877 ± 0.0338 fold-change vs cycle 0
ATCTCC	0.945 ± 0.0285 fold-change vs cycle 0	1.04 ± 0.0372 fold-change vs cycle 0	1.06 ± 0.0438 fold-change vs cycle 0
CGGTCA	0.331 ± 0.0331 fold-change vs cycle 0	0.405 ± 0.0336 fold-change vs cycle 0	0.52 ± 0.0692 fold-change vs cycle 0
